Experimental data published in the supplement of paper PMC4466236.
Over roughly 33,000 sequences, “E-score (dimensionless, -0.5 to 0.5)” has its median near -0.058; the highest 2% begin near 0.35. For the sample, the highest values were picked, then their nearest neighbours and some sequences at random.

Tested on: MvaT
Test: PBM 8-mer E-score (mean of HK and ME arrays) (E-score (dimensionless, -0.5 to 0.5)); higher = stronger relative binding preference
In short: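 Full-length P. aeruginosa MvaT, with glutathione S-transferase fused to its N-terminus (cloned into pTH6838 by isothermal assembly), was tested by protein binding microarray using a previously described protocol. Two universal double-stranded 60-mer arrays (ME and HK) were used, each with a constant 25-mer primer region and a variable 35-mer region covering all 8-mers. The rank-based 8-mer E-score (-0.5 to 0.5) is the mean of the two arrays, parsed with a custom Python script.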

AAACTTTG was tested. Which “PBM 8-mer E-score” value did it give?
Its value is 0.317.

How did the “PBM 8-mer E-score” value turn out when GAAGTATA was run?
The value was 0.263.

AACCATAT was tested. Which “PBM 8-mer E-score” value did it give?
The value was 0.254.

How did the “PBM 8-mer E-score” value turn out when AGTTAAAC was run?
Its value is 0.242.

Which “PBM 8-mer E-score” value does the source give for ATACAAAG here?
The value was 0.27.

How did the “PBM 8-mer E-score” value turn out when ATTTAACC was run?
The value was 0.195.

How did the “PBM 8-mer E-score” value turn out when GATTCTGC was run?
Its value is -0.159.

Which “PBM 8-mer E-score” value does the source give for ACAGCATA here?
Its value is 0.147.

With AAAAGTTG as the sequence, how does the “PBM 8-mer E-score” value read?
The value was 0.221.

How did the “PBM 8-mer E-score” value turn out when CGATGGTC was run?
The value was -0.364.

Which “PBM 8-mer E-score” value does the source give for GTATACTA here?
Its value is 0.373.

With AAATACTA as the sequence, how does the “PBM 8-mer E-score” value read?
Its value is 0.383.

With CATAGGAG as the sequence, how does the “PBM 8-mer E-score” value read?
The value was 0.0253.

For ATATTGTA, which “PBM 8-mer E-score” value is on record?
The value was 0.376.

With TACATACA as the sequence, how does the “PBM 8-mer E-score” value read?
Its value is 0.301.

Which “PBM 8-mer E-score” value does the source give for CAAGCAGA here?
The value was -0.0444.

ACTACTTA was tested. Which “PBM 8-mer E-score” value did it give?
The value was 0.377.

How did the “PBM 8-mer E-score” value turn out when AAGTATTC was run?
The value was 0.161.

For CACTCCTG, which “PBM 8-mer E-score” value is on record?
The value was -0.121.

With AATAGAAG as the sequence, how does the “PBM 8-mer E-score” value read?
Its value is 0.0707.

Which “PBM 8-mer E-score” value does the source give for CACTCGTC here?
The value was -0.185.

Which “PBM 8-mer E-score” value does the source give for TTAAGTAA here?
Its value is 0.328.

For AAGCGGTG, which “PBM 8-mer E-score” value is on record?
The value was -0.19.

How did the “PBM 8-mer E-score” value turn out when CCCTCACA was run?
The value was -0.151.

ATCTAATC was tested. Which “PBM 8-mer E-score” value did it give?
Its value is 0.167.

CTTATAGA was tested. Which “PBM 8-mer E-score” value did it give?
The value was 0.0191.

With CTACATTA as the sequence, how does the “PBM 8-mer E-score” value read?
The value was 0.241.

Which “PBM 8-mer E-score” value does the source give for GAATAGTA here?
Its value is 0.229.

How did the “PBM 8-mer E-score” value turn out when GATACAAA was run?
The value was 0.247.

How did the “PBM 8-mer E-score” value turn out when GCTTATAA was run?
Its value is 0.418.

Which “PBM 8-mer E-score” value does the source give for CCTCAACC here?
Its value is -0.226.

With AATTTAAT as the sequence, how does the “PBM 8-mer E-score” value read?
The value was 0.431.

Which “PBM 8-mer E-score” value does the source give for ATTTTTAA here?
Its value is 0.323.

GACATATA was tested. Which “PBM 8-mer E-score” value did it give?
The value was 0.362.

Which “PBM 8-mer E-score” value does the source give for GAACGTTA here?
The value was 0.207.

Which “PBM 8-mer E-score” value does the source give for ATTATTCC here?
Its value is 0.341.

GGGCTCCA was tested. Which “PBM 8-mer E-score” value did it give?
The value was -0.168.

How did the “PBM 8-mer E-score” value turn out when GTATAATA was run?
The value was 0.416.

Which “PBM 8-mer E-score” value does the source give for GTAAAATA here?
Its value is 0.345.

With ATAAAATA as the sequence, how does the “PBM 8-mer E-score” value read?
Its value is 0.427.

How did the “PBM 8-mer E-score” value turn out when ATTATTGG was run?
Its value is 0.293.

How did the “PBM 8-mer E-score” value turn out when AAGTTATT was run?
The value was 0.415.

With CCTAACCA as the sequence, how does the “PBM 8-mer E-score” value read?
Its value is -0.103.

Which “PBM 8-mer E-score” value does the source give for GCGTATTA here?
The value was 0.193.

For GGTTGATA, which “PBM 8-mer E-score” value is on record?
The value was 0.124.

CGAGATCA was tested. Which “PBM 8-mer E-score” value did it give?
The value was -0.0866.

How did the “PBM 8-mer E-score” value turn out when AAATAAGA was run?
The value was 0.309.

With TATACATA as the sequence, how does the “PBM 8-mer E-score” value read?
The value was 0.389.

How did the “PBM 8-mer E-score” value turn out when ACAAGTTA was run?
Its value is 0.338.

With ACATATTG as the sequence, how does the “PBM 8-mer E-score” value read?
The value was 0.281.

Which “PBM 8-mer E-score” value does the source give for GAAACAGA here?
Its value is -0.0327.

Which “PBM 8-mer E-score” value does the source give for GGAATATA here?
The value was 0.329.

ACGTATGA was tested. Which “PBM 8-mer E-score” value did it give?
Its value is -0.1.

With AAAATGAA as the sequence, how does the “PBM 8-mer E-score” value read?
The value was 0.226.

Which “PBM 8-mer E-score” value does the source give for ATTATAAG here?
The value was 0.432.

For CTCTATCC, which “PBM 8-mer E-score” value is on record?
Its value is -0.0794.

CTATATGC was tested. Which “PBM 8-mer E-score” value did it give?
Its value is 0.227.

With GTTGTACA as the sequence, how does the “PBM 8-mer E-score” value read?
Its value is 0.115.

For TAGTGAGA, which “PBM 8-mer E-score” value is on record?
The value was 0.0304.

Which “PBM 8-mer E-score” value does the source give for GTGGCCAA here?
Its value is -0.191.

CATATAAA was tested. Which “PBM 8-mer E-score” value did it give?
Its value is 0.365.

How did the “PBM 8-mer E-score” value turn out when AGATTAAA was run?
The value was 0.178.

For TGAATAAA, which “PBM 8-mer E-score” value is on record?
The value was 0.268.

With AGCACAGG as the sequence, how does the “PBM 8-mer E-score” value read?
Its value is -0.197.

How did the “PBM 8-mer E-score” value turn out when TGTTTAAA was run?
The value was 0.387.

With CGCCGGCA as the sequence, how does the “PBM 8-mer E-score” value read?
Its value is -0.168.

Which “PBM 8-mer E-score” value does the source give for AATTCTGA here?
The value was 0.0908.

Which “PBM 8-mer E-score” value does the source give for GGACACGA here?
Its value is -0.163.

How did the “PBM 8-mer E-score” value turn out when AATTAAAT was run?
The value was 0.452.

CCAATACA was tested. Which “PBM 8-mer E-score” value did it give?
The value was 0.142.

For AAGTTTCA, which “PBM 8-mer E-score” value is on record?
Its value is 0.303.

Which “PBM 8-mer E-score” value does the source give for AGAATAAT here?
Its value is 0.411.

With GAATGCGA as the sequence, how does the “PBM 8-mer E-score” value read?
Its value is 0.0642.

ACCTGGGG was tested. Which “PBM 8-mer E-score” value did it give?
The value was -0.366.

With ACTTATAA as the sequence, how does the “PBM 8-mer E-score” value read?
The value was 0.419.

ACGAACGA was tested. Which “PBM 8-mer E-score” value did it give?
Its value is -0.115.

With ACCCCATA as the sequence, how does the “PBM 8-mer E-score” value read?
Its value is -0.17.

CCATGTAA was tested. Which “PBM 8-mer E-score” value did it give?
Its value is 0.171.

How did the “PBM 8-mer E-score” value turn out when CCGGGACC was run?
The value was -0.311.

With GAAACGGA as the sequence, how does the “PBM 8-mer E-score” value read?
The value was -0.164.

For ATTATTAC, which “PBM 8-mer E-score” value is on record?
Its value is 0.439.

Which “PBM 8-mer E-score” value does the source give for GTGACCCA here?
The value was -0.143.

How did the “PBM 8-mer E-score” value turn out when CACTATTA was run?
The value was 0.357.

Which “PBM 8-mer E-score” value does the source give for AATACACA here?
The value was 0.151.

How did the “PBM 8-mer E-score” value turn out when AGTTCGAT was run?
Its value is 0.171.

With ATGTTGGA as the sequence, how does the “PBM 8-mer E-score” value read?
The value was 0.125.
